Drawing on PubChem BioAssay AID1259343 (VanderVen Lab, College of Veterinary Medicine, Cornell …, 2017), this text covers inhibition for 30 molecules.

The campaign covered roughly 6,200 compounds. About 2,900 (47%) were called active. So high a share suggests a set chosen from earlier hits. This is one part of the list. Unmarked numbers belong to inactive results. Cut-off read from the data, not from the text of the source: active = inhibition above about 50%; inactive = the rest.

The assay can be described thus: Mycobacterium tuberculosis growth inhibition, primary screen (AID 1259343). The following applies: inhibition: at 10 µM, stronger effect = higher value; outcome: 10 uM.
Broadly, the inhibition is the change of the read-out against control, counted positive when it falls. Consider `O=C(/C=C/c1ccc(O)c(O)c1)OCCc1ccccc1`, for which the inhibition was 102% (active).
In the case of `COC(=O)c1ccc(-c2noc(CN3CCC(C(O)Cc4ccccc4)CC3)n2)cc1` (stereo not given) it was 14.8%; in that of `O=S(=O)(c1ccc(Cl)s1)N1CCN(c2ccnc3cc(Cl)ccc23)CC1`, 9.81%.
With `Cc1nc(SCC(=O)c2cccs2)c2c3c(sc2n1)CCCC3`, the inhibition is -1.14%.
For the molecule `Cc1cc(NC(=O)Cc2cc(-c3cc4ccccc4o3)on2)no1`, the inhibition was -32.2%.
In the case of `CCCc1nnc(-c2cc3ccccc3n2C)o1` it was 69% (active).
For `CC(C)c1ccc(-c2csc3ncn(-n4cccc4)c(=O)c23)cc1`, the inhibition was 12.8%.
With `O=C1N=c2ccccc2=C1N=Nc1c(O)[nH]c2c(Cl)cc(Cl)cc12` the figure was 80% (active); with `CC1CC(=O)NN1CC(=O)N1c2ccccc2OCC1c1ccccc1` (stereo not given), 26.4%.
As to `S=c1[nH]nc(-c2cccc(Br)c2)o1`, the inhibition was 62.1% (active).
For `O=S(=O)(Nc1ccc(Br)cc1Cl)c1ccc(F)cc1`, the inhibition is 50.5% (active).
In the case of `CN(Cc1cccc2cnccc12)S(=O)(=O)NCc1ccccc1` it was 20.2%; in that of `Nc1cnn(Cc2ccc(Br)cc2)c1`, 94.8% (active).
With `COc1ccc2cc(C3CN(CCC(F)(F)C(F)F)CCO3)ccc2c1` (stereo not given) the figure was 42.7%.
As for `CN(Cc1cccc(C(=O)Nc2cn(C)nn2)c1)CC1Cc2ccccc2O1` (stereo not given), the inhibition was 86.5% (active).
In the case of `CCCc1ccc(C(O)c2ncc(-c3cccc(C)c3)[nH]2)cc1` (stereo not given) it was 19.5%; in that of `Cc1ccc(C2=CC(c3ccc(Cl)cc3)n3nnnc3N2)cc1` (stereo not given), 102% (active).
In the case of `Cc1ccc(C(=O)Nc2ccc(OCC#N)cc2)cc1C` it was 22%; in that of `COc1cc(C(=O)N2CCOC(COc3ccc(C)cc3)C2)cc(Cl)n1` (stereo not given), 29.3%.
With `CC(NC(=O)c1ccc(Br)o1)C1CC2CCC1C2` (stereo not given) the figure was 37.7%.
Consider `CC1(C)CN=c2s/c(=C\c3ccc(Cl)cc3)c(=O)n2C1`, for which the inhibition was 31.2%.
On to `O=C(c1ccco1)N1CCC(Cc2ccc(F)cc2)CC1`, for which the inhibition is 86.8% (active).
`CN=c1scc(-c2ccccc2F)n1N=Cc1cccc(F)c1`: the inhibition was 98.1% (active).
With `Clc1ccc(C2CN(Cc3cc(-c4ccccn4)no3)CCO2)cc1Cl` (stereo not given), the inhibition is 21%.
In the case of `CN(CC1CCCO1)S(=O)(=O)c1ccc(C(=O)Nc2ccc3sccc3c2)cc1` (stereo not given) it was 92% (active); in that of `COc1ccc(OCCSCc2nc3sc4c(c3c(=O)[nH]2)CCC(C)C4)cc1` (stereo not given), 54.4% (active); in that of `Cc1cccc(Cn2c(SC(C)C)nc3c2c(=O)n(C)c(=O)n3C)c1`, 81.2% (active).
With `CCCCN(CC)C(=O)c1cc2c(=O)n3cccc(C)c3nc2s1` the figure was 35.8%; with `CCOC(=O)CCc1c(C)c2ccc(OCc3ccc(C(=O)OC)cc3)c(C)c2oc1=O`, 36.8%; with `O=C1C2=C(Nc3ccccc3SC2c2cccs2)c2ccccc21` (stereo not given), 21.4%.
